# In the supplement of paper PMC10849652:
# The full data set covers some 8,800 targets. This sample favours those with a hit. About 0.5% of all pairs of compound and target were hits. Values without a mark were called inactive.
# Key:
# Test in all cases: log2 fold change, soluble protein after heating vs DMSO (PISA); higher = thermal stabilisation; K562 lysate, 10 uM; active = over 0.2 and 3.5 SD of the protein, either way, in both replicates (recomputed)
# [1] = compound: Cc1cn(-c2cc(NC(=O)c3ccc(C)c(Nc4nccc(-c5cccnc5)n4)c3)cc(C(F)(F)F)c2)cn1 [nilotinib]
# How it was run: (§1)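 A 30 min treatment with 10 μM compound was applied to crude K562 extract at 1 mg/mL protein in PBS pH 7.4 with 1 mM MgCl2. Heating for 3 min spanned 48°C-58°C, after which aliquots were pooled, adjusted to 0.5% NP-40 at 4°C and spun at 21,000xg for 90 min. TMTpro 16plex LC-MS/MS of the supernatant, with channel sums equalised, gave values recorded as log-two fold change in thermal stability against solvent controls, from duplicates.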
# [2] = compound: Cc1nc(Nc2n[nH]c3c2CN(C(=O)N[C@H](CN(C)C)c2ccccc2)C3(C)C)c2sccc2n1
# How it was run: as §1
# [3] = compound: Cc1nc(Nc2ncc(C(=O)Nc3c(C)cccc3Cl)s2)cc(N2CCN(CCO)CC2)n1 [dasatinib]
# How it was run: as §1
# [4] = compound: Cc1ncc(-c2ccnc(Nc3ccc(S(C)(=O)=O)cc3)n2)n1C(C)C
# How it was run: as §1
# [5] = compound: Cn1cc(-c2ccc3c(c2)CCN3C(=O)Cc2cccc(C(F)(F)F)c2)c2c(N)ncnc21
# How it was run: as §1
# [6] = compound: Cn1cc(CNCC2CCN(c3ncc(C(=O)NO)cn3)CC2)c2ccccc21 [quisinostat]
# How it was run: as §1
# [7] = compound: Cn1cncc1[C@@](N)(c1ccc(Cl)cc1)c1ccc2c(c1)c(-c1cccc(Cl)c1)cc(=O)n2C [tipifarnib]
# How it was run: as §1
# [8] = compound: NC(=O)Nc1cc(-c2cccc(F)c2)sc1C(=O)N[C@H]1CCCNC1
# How it was run: as §1
# [9] = compound: NC(=O)c1cnc(N[C@@H]2CCCC[C@@H]2N)nc1Nc1cccc(-n2nccn2)c1
# How it was run: as §1
# [10] = compound: NC1(c2ccc(-c3nc4ccn5c(=O)[nH]nc5c4cc3-c3ccccc3)cc2)CCC1
# How it was run: as §1
# Sequence of UniProt Q8IWC1 (Q8IWC1 whole entry, looked up): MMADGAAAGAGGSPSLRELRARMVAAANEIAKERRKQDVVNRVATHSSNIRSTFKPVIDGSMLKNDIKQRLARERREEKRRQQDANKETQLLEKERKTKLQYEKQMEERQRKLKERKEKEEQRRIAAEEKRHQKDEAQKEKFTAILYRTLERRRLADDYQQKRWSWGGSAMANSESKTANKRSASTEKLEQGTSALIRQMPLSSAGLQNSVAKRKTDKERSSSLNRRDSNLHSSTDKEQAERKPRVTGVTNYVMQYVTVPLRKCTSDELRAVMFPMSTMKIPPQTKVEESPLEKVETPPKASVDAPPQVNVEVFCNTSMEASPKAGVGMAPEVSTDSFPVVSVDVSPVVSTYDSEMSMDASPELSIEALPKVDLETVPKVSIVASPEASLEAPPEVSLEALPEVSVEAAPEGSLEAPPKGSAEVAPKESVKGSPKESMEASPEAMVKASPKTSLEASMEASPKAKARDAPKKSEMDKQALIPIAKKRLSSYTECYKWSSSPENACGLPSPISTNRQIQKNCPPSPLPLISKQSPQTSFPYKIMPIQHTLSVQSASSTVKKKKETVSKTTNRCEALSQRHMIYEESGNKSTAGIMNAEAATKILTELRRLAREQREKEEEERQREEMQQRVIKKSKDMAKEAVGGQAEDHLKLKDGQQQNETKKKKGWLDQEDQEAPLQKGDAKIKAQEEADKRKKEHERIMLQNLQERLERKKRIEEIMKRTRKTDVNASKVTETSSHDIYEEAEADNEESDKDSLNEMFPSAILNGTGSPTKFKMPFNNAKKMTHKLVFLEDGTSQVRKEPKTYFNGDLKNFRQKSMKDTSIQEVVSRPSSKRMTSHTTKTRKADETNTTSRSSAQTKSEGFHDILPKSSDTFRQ
# Sequence of UniProt P36507 (P36507 whole entry, looked up): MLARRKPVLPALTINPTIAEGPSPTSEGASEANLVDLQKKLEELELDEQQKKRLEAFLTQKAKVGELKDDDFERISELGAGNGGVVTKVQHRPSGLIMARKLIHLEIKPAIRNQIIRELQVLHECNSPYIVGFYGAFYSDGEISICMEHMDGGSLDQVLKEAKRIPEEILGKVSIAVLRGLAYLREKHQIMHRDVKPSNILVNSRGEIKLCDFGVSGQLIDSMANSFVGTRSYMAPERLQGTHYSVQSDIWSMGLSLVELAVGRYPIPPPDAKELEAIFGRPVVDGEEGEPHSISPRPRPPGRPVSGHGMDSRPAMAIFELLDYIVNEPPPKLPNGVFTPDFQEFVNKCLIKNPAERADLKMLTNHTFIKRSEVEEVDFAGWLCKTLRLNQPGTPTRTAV
# Sequence of UniProt P11279 (P11279 whole entry, looked up): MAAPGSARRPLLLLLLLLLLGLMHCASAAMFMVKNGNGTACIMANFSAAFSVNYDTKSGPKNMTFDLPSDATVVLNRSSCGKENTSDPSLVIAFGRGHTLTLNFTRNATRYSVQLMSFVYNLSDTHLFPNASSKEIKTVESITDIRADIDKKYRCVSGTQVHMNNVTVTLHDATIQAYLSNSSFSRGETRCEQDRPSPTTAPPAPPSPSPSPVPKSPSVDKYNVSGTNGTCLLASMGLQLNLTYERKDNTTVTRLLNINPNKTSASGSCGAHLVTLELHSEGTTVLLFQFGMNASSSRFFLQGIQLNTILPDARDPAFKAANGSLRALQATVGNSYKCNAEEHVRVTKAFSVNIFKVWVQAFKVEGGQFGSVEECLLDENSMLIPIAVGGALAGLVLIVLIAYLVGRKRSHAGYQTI
# Sequence of UniProt Q96II8 (Q96II8 whole entry, looked up): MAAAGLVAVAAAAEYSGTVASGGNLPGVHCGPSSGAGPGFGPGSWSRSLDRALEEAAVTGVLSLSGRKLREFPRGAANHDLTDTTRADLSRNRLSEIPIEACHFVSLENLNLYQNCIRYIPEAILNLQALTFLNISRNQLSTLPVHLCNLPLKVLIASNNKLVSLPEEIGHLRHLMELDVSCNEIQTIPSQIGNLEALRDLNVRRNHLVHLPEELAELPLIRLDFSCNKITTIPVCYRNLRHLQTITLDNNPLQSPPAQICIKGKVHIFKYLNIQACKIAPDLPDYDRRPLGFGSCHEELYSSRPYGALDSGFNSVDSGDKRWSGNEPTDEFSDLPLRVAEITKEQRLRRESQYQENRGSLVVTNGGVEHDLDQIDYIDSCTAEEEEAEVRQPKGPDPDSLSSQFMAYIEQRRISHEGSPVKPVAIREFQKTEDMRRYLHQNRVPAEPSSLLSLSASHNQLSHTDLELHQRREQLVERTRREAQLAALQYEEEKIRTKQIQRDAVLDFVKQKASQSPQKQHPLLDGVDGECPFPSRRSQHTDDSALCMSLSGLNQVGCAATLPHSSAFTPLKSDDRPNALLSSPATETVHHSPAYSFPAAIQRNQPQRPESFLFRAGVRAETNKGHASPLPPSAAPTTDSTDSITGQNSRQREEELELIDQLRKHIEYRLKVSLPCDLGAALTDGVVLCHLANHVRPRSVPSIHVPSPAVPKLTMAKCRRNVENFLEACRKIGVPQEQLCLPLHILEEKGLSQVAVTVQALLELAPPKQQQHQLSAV
# Sequence of UniProt Q1ED39 (Q1ED39 whole entry, looked up): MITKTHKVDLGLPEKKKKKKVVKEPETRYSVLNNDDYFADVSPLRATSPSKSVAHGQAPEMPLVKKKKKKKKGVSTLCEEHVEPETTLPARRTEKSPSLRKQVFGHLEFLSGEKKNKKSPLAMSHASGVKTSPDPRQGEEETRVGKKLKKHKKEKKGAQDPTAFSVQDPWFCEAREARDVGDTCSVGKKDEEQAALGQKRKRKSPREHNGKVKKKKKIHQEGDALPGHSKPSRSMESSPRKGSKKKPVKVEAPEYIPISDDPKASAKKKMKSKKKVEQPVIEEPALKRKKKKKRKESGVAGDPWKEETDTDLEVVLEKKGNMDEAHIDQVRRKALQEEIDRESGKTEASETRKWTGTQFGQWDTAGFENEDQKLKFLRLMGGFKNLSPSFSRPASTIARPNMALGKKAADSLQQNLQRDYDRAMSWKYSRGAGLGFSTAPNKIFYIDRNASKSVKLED
# Sequence of UniProt Q8IVT5 (Q8IVT5 whole entry, looked up): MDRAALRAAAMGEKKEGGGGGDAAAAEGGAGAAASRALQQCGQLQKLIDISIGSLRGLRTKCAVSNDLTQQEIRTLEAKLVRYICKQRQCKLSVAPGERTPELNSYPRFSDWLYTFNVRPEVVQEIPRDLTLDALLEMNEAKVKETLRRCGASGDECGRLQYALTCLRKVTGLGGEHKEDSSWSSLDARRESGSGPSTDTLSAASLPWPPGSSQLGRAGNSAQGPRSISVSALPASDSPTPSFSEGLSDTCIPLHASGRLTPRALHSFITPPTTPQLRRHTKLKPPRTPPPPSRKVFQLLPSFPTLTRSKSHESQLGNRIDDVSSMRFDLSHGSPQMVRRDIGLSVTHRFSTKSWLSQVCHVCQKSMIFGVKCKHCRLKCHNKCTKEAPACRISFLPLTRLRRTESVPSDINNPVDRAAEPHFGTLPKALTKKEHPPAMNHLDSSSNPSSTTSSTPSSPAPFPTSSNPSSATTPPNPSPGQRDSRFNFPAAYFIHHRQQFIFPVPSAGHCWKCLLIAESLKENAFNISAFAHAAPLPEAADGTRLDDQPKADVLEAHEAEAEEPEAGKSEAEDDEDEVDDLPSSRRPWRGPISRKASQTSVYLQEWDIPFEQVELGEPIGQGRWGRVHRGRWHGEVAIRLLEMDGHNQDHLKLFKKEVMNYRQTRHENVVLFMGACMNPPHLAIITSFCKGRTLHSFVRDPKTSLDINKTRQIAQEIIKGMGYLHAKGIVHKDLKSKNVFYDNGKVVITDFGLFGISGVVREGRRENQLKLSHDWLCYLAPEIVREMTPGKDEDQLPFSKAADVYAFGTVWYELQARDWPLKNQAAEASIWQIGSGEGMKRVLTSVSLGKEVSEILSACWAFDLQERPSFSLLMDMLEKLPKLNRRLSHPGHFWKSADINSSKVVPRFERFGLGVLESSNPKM
# Sequence of UniProt O00522 (O00522 whole entry, looked up): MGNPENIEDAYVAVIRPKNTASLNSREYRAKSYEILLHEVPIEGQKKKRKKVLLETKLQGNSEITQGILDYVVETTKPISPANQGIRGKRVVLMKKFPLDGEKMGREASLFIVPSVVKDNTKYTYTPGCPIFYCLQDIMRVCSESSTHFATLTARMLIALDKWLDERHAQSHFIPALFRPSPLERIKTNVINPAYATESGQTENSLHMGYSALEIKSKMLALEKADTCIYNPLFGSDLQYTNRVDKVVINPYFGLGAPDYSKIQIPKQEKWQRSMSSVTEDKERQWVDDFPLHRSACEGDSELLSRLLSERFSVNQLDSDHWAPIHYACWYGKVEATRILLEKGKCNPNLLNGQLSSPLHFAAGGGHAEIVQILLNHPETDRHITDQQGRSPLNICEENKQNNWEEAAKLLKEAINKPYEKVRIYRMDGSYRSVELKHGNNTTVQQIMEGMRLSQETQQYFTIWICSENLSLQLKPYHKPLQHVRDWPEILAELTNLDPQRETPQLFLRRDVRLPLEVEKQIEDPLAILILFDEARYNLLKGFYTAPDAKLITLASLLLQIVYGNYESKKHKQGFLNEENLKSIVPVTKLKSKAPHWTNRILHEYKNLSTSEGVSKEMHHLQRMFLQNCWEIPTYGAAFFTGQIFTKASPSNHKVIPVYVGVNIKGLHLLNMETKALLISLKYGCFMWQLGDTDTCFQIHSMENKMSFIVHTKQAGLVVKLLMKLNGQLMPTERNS
# Sequence of UniProt P45983 (P45983 whole entry, looked up): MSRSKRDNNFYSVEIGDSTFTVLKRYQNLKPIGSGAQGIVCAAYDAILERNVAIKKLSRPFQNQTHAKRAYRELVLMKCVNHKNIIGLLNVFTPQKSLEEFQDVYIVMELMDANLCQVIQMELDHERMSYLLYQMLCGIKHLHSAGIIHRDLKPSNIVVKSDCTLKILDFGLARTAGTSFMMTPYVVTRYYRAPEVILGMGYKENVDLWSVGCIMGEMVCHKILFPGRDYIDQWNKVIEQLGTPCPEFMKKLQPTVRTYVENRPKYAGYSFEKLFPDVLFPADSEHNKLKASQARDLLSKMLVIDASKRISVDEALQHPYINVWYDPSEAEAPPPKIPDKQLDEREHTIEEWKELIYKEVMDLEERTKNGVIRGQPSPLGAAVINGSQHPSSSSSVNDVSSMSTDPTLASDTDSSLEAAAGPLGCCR
Target,log2 fold change [1],log2 fold change [2],log2 fold change [3],log2 fold change [4],log2 fold change [5],log2 fold change [6],log2 fold change [7],log2 fold change [8],log2 fold change [9],log2 fold change [10]
KNOP1 (UniProt Q1ED39),-0.09,0.055,-0.028,-0.095,-0.001,-0.169,-0.01,0.007,0.048,-0.062
KSR1 (UniProt Q8IVT5),0,-0.04,-0.106,0.056,0.057,-0.015,-0.116,0.069,0.051,0.003
MICU1 isoform 3 (UniProt Q9BPX6),0.01,-0.044,-0.02,-0.015,0.027,0.002,-0.015,-0.026,0.06,-0.021
MRPL28 (UniProt Q13084),0.03,-0.111,-0.013,-0.037,0.051,-0.031,0.149,0.057,0.015,-0.058
MAP7D3 (UniProt Q8IWC1),-0.012,-0.01,0.03,-0.037,0.029,-0.101,0.014,0.003,-0.016,0.005
LRCH3 (UniProt Q96II8),-0.003,-0.029,-0.095,0.064,0.038,-0.16,-0.029,-0.005,0.011,-0.025
MITD1 (UniProt Q8WV92),-0.022,0.089,0.011,-0.09,0.027,0.027,0.022,0.03,0.07,-0.047
MME (UniProt P08473),-0.09,0.082,-0.513 (active),0.021,0.104,-0.02,-0.031,0.085,0.061,-0.014
MECR (UniProt Q9BV79),-0.085,0.012,-0.03,-0.004,0.02,0.07,-0.009,-0.041,0.02,-0.028
MED28 (UniProt Q9H204),0.053,0.053,-0.004,0.053,-0.006,-0.007,0.015,-0.013,-0.005,-0.014
MGST3 (UniProt O14880),0.024,0.016,0.029,-0.019,-0.062,0.016,-0.014,0.009,-0.013,-0.031
LYRM4 (UniProt Q9HD34),0.009,-0.031,-0.061,0.052,-0.028,-0.093,-0.028,0.054,-0.036,-0.005
LUZP1 (UniProt Q86V48),0.013,-0.046,-0.004,-0.02,0.062,-0.03,-0.005,0.109,0.01,0.027
MAST4 (UniProt O15021),-0.078,0.114,0.001,0.08,0.04,0.104,0.012,0.073,0.021,0.059
KIF3C (UniProt O14782),-0.038,-0.117,0.026,0.191,0.062,-0.204,-0.187,0.043,-0.194,0.145
MAP2K2 (UniProt P36507),-0.03,0.205,0.445 (active),0.065,-0.031,0,-0.006,0.495 (active),0.033,-0.002
LAMP1 (UniProt P11279),0.021,-0.033,-0.058,0.002,-0.036,-0.113,-0.012,0.016,-0.003,-0.017
KRAS (UniProt P01116),0.034,-0.014,0.049,0.018,-0.015,0.042,0.129,-0.001,0.005,-0.032
MAPK9 (UniProt P45984),-0.015,0.025,-0.005,0.174,0.118,0.004,-0.028,-0.005,0.009,0.012
MAP1S (UniProt Q66K74),0.007,-0.022,-0.007,-0.009,0.009,-0.006,0.02,0.026,0,0
MCUB (UniProt Q9NWR8),-0.142,0.119,0.075,-0.12,0.122,-0.262,-0.112,0.143,-0.008,-0.014
KRIT1 (UniProt O00522),-0.011,-0.04,0.027,0.041,-0.048,-0.147,-0.135,0.09,0.021,-0.005
MAPK14 (UniProt Q16539),0.563,0.038,0.984 (active),0.069,-0.029,-0.025,-0.137,-0.012,-0.005,-0.042
MIF (UniProt P14174),0.036,-0.042,0.001,-0.007,-0.009,0.058,0.061,0.035,0,0.033
MAP4 isoform 5 (UniProt P27816),-0.168,-0.029,-0.371,0.291,0.029,-0.036,-0.101,0.03,-0.02,-0.213
MAPK8 isoform 3 (UniProt P45983),0.051,-0.007,0.054,0.326 (active),0.07,-0.139,0.006,0.093,0.115,-0.062
MRPL27 (UniProt Q9P0M9),-0.112,0.027,0.089,-0.039,0.091,-0.012,0.015,-0.006,0.072,-0.064
KLHL12 isoform 2 (UniProt Q53G59),-0.037,-0.044,-0.056,0.064,-0.07,0.04,0.015,0.097,0.043,0.035
LZTR1 (UniProt Q8N653),0.016,0.014,-0.063,-0.068,0.008,-0.029,-0.036,0.099,-0.033,-0.019
